Consider one compound from ChEMBL document CHEMBL1961873, “Compounds: GSK PKIS; Assays: Nanosyn kinase panel” (2012).

The target in test [1] is Sphingosine kinase 1 (Homo sapiens) (UniProt Q9NYA1). As to conditions: at 1 µM.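 Also: mean SPHK1 inhibition value reported from the GSK PKIS kinase panel screen.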
In test [2] the target is T1, Sphingosine kinase 2 (Homo sapiens) (UniProt Q9NRA0).
T1 sequence (whole entry): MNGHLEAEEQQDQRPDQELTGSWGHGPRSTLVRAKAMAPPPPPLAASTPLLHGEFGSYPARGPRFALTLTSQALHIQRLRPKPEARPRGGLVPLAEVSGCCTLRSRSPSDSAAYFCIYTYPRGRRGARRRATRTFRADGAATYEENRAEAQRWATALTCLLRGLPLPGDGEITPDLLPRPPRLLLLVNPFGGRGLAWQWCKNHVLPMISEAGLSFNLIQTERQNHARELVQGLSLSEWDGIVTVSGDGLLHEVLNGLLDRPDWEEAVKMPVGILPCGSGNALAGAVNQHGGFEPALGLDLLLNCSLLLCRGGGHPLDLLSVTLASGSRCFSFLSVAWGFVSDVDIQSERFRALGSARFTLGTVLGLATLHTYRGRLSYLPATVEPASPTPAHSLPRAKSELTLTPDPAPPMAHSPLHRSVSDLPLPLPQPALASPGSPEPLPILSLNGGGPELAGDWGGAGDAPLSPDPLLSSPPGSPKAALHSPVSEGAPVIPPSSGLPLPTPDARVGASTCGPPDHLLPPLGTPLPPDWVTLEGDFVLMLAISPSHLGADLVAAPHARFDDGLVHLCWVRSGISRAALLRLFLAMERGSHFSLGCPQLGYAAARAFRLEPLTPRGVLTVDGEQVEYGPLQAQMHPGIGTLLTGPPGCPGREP
As to conditions: at 0.1 µM.

Test [3] addresses T1, Sphingosine kinase 2 (Homo sapiens). The conditions noted are these: at 1 µM.
The target of test [4] is Casein kinase II subunit alpha (Homo sapiens) (UniProt P68400). The conditions noted are these: at 0.1 µM.
Test [5] has the same target. As to conditions: at 1 µM.
The target in test [6] is T2, Inhibitor of nuclear factor kappa-B kinase subunit alpha (Homo sapiens) (UniProt O15111).
T2 sequence (whole entry): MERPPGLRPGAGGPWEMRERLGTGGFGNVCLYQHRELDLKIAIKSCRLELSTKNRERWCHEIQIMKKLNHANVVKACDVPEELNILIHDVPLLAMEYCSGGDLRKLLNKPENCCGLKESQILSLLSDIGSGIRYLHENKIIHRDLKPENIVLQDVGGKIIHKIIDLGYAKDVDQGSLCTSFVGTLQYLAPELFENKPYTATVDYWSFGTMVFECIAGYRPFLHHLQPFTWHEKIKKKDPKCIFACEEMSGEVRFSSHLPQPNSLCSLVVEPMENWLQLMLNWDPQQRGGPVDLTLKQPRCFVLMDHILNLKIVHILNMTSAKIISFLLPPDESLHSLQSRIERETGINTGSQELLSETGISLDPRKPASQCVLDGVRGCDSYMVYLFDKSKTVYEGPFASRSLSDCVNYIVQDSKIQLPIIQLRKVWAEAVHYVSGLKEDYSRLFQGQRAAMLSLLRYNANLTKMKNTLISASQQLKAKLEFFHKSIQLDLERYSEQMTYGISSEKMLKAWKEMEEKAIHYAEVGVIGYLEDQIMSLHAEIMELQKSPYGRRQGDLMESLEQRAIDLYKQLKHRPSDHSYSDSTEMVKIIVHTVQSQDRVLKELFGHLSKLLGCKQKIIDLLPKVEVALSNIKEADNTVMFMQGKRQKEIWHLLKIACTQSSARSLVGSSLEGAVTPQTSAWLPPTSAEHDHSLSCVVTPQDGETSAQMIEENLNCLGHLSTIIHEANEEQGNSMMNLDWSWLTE
As to conditions: at 0.1 µM.

Test [7] has as its target T2, Inhibitor of nuclear factor kappa-B kinase subunit alpha (Homo sapiens). As to conditions: at 1 µM.
Test [8] addresses T3, Inhibitor of nuclear factor kappa-B kinase subunit beta (Homo sapiens) (UniProt O14920).
T3 sequence (whole entry): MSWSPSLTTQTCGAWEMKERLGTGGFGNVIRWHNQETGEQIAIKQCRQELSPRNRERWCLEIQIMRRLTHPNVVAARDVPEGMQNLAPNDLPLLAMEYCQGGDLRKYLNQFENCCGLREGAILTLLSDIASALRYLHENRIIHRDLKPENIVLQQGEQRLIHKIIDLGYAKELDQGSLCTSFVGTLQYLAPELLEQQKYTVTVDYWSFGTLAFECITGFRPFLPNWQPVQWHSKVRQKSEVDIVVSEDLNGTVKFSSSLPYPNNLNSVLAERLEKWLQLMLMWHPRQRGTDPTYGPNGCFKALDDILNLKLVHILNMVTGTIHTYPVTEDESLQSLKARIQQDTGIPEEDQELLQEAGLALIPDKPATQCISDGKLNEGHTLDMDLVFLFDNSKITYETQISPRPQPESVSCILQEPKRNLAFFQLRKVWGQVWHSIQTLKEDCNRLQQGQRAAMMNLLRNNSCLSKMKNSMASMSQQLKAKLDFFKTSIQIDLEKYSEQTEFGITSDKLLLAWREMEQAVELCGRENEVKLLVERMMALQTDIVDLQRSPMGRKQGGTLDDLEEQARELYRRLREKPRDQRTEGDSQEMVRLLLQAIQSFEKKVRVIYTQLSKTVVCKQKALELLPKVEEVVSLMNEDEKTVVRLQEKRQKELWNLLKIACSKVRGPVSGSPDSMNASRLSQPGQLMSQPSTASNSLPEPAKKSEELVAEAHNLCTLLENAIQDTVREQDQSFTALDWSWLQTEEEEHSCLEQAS
As to conditions: at 0.1 µM.

The target of test [9] is T3, Inhibitor of nuclear factor kappa-B kinase subunit beta (Homo sapiens). The conditions noted are these: at 1 µM.
The target of test [10] is T4, Inhibitor of nuclear factor kappa-B kinase subunit epsilon (Homo sapiens) (UniProt Q14164).
T4 sequence (whole entry): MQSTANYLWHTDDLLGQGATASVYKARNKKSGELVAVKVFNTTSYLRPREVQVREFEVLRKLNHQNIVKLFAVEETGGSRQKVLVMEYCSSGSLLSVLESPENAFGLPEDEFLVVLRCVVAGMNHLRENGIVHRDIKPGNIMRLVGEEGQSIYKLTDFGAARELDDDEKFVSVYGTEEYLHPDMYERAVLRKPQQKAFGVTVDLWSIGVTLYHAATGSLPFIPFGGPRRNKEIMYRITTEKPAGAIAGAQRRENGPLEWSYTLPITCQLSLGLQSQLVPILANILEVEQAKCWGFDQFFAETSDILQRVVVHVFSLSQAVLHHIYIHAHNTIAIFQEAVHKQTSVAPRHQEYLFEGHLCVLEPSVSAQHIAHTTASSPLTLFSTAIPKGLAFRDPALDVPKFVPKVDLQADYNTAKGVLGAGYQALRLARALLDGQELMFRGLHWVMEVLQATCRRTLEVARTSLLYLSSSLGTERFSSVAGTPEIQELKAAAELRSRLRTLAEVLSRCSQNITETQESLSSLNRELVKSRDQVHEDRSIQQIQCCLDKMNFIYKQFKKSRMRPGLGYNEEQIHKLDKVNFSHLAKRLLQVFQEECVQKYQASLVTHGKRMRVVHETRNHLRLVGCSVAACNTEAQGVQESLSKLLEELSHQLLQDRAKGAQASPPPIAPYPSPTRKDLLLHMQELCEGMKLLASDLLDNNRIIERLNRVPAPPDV
As to conditions: at 0.1 µM.

Test [11] deals with T4, Inhibitor of nuclear factor kappa-B kinase subunit epsilon (Homo sapiens). The conditions noted are these: at 1 µM.
In test [12] the target is T5, Serine/threonine-protein kinase Nek1 (Homo sapiens) (UniProt Q96PY6).
T5 sequence (whole entry): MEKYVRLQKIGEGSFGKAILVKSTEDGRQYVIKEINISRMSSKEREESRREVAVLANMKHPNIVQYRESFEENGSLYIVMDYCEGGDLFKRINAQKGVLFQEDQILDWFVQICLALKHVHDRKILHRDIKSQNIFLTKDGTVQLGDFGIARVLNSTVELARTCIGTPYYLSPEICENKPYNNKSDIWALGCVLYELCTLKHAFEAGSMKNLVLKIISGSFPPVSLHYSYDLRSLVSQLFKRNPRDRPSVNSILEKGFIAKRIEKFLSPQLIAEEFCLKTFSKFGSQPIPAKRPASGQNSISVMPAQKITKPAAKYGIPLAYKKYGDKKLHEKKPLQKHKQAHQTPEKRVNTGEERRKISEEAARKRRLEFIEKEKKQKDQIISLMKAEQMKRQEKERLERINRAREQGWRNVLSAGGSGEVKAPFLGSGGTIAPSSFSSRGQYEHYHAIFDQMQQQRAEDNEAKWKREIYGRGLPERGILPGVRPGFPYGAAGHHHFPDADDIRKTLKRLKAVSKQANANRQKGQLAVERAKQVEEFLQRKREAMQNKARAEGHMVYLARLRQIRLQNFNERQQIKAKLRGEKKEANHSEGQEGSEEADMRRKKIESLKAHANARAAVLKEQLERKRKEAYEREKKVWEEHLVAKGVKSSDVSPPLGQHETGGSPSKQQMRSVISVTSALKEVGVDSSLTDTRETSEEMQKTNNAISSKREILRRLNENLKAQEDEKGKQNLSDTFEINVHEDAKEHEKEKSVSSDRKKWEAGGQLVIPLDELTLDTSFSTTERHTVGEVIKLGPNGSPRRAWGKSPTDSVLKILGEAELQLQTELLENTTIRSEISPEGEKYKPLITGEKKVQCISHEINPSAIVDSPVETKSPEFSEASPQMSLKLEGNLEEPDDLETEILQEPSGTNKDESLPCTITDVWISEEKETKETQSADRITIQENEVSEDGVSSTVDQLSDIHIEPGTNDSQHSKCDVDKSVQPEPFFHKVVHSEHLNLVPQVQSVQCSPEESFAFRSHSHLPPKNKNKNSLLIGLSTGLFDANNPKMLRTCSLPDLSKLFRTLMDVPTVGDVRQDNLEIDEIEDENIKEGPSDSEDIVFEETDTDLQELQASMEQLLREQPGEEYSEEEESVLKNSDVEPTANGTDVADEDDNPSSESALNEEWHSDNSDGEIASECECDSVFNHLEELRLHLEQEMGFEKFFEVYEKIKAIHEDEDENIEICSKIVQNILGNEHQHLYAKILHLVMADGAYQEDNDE
As to conditions: at 0.1 µM.

The target in test [13] is T5, Serine/threonine-protein kinase Nek1 (Homo sapiens). As to conditions: at 1 µM.
The target of test [14] is T6, Serine/threonine-protein kinase Nek2 (Homo sapiens) (UniProt P51955).
T6 sequence (whole entry): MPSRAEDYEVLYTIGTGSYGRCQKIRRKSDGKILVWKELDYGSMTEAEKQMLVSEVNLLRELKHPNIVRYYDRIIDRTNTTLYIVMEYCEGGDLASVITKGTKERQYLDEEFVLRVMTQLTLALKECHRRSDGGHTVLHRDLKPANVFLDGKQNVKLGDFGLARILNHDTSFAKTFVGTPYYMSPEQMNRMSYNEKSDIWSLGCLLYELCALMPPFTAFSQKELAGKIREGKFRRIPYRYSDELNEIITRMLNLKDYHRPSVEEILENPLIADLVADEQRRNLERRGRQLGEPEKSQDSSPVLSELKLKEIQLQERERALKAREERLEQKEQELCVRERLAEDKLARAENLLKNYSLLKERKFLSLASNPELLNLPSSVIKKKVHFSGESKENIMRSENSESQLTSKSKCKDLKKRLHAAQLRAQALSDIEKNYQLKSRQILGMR
As to conditions: at 0.1 µM.

The target in test [15] is T6, Serine/threonine-protein kinase Nek2 (Homo sapiens). The conditions noted are these: at 1 µM.
The target of test [16] is Serine/threonine-protein kinase Nek6 (Homo sapiens) (UniProt Q9HC98). The conditions noted are these: at 0.1 µM.
For test [17] the target is unchanged. As to conditions: at 1 µM.
The target of test [18] is Serine/threonine-protein kinase Nek7 (Homo sapiens) (UniProt Q8TDX7). The conditions noted are these: at 0.1 µM.
Test [19] has the same target. The conditions noted are these: at 1 µM.
Test [20] concerns the target T7, Serine/threonine-protein kinase Nek9 (Homo sapiens) (UniProt Q8TD19).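 Also: reported value is the mean percent inhibition of NEK9.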
T7 sequence (whole entry): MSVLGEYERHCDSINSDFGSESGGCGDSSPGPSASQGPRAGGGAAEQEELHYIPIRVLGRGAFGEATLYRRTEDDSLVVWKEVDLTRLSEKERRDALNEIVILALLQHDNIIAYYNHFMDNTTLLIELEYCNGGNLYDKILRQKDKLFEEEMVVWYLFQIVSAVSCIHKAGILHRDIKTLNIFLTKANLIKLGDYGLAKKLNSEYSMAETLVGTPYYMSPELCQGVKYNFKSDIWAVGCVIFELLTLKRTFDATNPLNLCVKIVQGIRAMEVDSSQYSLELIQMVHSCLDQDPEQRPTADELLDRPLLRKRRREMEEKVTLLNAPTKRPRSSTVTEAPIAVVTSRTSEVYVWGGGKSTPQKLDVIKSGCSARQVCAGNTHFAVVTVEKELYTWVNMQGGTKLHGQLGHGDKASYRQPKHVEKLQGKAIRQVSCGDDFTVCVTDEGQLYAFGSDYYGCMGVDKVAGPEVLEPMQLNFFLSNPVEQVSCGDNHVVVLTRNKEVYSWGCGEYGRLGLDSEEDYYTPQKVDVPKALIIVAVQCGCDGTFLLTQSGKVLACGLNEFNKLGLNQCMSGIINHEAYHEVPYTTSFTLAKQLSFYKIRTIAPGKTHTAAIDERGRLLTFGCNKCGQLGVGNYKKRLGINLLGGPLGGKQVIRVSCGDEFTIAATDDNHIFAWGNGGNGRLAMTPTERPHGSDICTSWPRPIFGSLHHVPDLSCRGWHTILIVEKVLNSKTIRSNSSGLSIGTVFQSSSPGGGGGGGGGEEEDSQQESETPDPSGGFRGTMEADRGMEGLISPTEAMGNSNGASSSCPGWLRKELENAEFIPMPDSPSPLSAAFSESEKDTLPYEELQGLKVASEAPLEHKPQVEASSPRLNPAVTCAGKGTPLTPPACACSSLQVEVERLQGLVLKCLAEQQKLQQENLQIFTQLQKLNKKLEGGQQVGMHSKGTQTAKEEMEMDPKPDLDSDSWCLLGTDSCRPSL
The conditions noted are these: at 0.1 µM.

Serine/threonine-protein kinase Nek7 (Homo sapiens), sequence (Q8TDX7 whole entry, looked up): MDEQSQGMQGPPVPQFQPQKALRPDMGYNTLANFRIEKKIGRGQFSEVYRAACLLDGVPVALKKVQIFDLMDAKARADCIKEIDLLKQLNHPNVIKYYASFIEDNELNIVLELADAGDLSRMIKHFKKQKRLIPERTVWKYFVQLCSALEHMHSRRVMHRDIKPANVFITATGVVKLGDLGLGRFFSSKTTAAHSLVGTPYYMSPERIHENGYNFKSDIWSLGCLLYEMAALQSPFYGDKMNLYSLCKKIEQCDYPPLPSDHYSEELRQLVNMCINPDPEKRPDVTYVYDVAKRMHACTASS
Casein kinase II subunit alpha (Homo sapiens), sequence (P68400 whole entry, looked up): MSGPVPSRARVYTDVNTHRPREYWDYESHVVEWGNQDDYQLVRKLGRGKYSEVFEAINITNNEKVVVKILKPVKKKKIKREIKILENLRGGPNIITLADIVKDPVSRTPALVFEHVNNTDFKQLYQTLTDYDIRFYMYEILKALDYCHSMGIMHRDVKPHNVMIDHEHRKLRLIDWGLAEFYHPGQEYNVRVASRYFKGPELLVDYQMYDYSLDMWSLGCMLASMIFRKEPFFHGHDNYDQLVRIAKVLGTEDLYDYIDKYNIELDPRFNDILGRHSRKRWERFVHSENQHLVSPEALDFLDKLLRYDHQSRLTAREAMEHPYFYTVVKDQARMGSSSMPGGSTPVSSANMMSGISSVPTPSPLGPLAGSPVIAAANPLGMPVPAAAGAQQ
Serine/threonine-protein kinase Nek6 (Homo sapiens), sequence (Q9HC98 whole entry): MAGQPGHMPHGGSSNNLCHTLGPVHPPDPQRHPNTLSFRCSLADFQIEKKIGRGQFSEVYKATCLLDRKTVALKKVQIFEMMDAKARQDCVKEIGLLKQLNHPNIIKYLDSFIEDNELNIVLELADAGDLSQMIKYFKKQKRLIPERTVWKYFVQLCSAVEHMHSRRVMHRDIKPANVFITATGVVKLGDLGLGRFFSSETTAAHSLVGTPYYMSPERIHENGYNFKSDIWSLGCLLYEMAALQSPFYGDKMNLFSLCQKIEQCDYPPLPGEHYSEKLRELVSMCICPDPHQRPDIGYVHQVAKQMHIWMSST
Sphingosine kinase 1 (Homo sapiens), sequence (Q9NYA1 whole entry): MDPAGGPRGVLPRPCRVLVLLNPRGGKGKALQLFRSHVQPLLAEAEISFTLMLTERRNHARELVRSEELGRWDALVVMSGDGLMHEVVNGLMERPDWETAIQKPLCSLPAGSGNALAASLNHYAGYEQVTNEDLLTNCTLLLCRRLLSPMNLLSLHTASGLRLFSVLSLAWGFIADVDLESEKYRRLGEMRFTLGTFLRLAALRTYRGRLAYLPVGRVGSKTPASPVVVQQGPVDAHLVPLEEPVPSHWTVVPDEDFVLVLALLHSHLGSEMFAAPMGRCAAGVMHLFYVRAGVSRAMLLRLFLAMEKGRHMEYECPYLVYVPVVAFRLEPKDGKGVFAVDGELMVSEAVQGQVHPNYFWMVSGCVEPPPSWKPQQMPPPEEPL

Usually inhibition stands for the relative decrease from the control value, in per cent. As for `NS(=O)(=O)c1ccc(N/N=C2\C(=O)Nc3cccc(CCc4ccncc4)c32)cc1`, the inhibition in test [1] is 3.16%; in test [2], 0%; in test [3] it was -4.51%; in [4], 5.35%; in test [5], 2.3%; in test [6], -0.34%. Further, the inhibition is 1.3% in test [7]; 0.73% in test [8]; -2.12% in test [9]; -0.26% in [10]; 3.03% in test [11]; 2.1% in test [12]. The inhibition in test [13] is 1.7%; in [14], 1.25%; in test [15] it was 0.63%; in test [16] it was -2.2%; in [17] it was -0.1%; in test [18] it was 0.71%. For the same compound, the inhibition in test [19] is 0.86%; in [20], 2.93%.
